# Values without a mark were called inactive. The rule behind the calls is not given here.
# Molecular target: Pantothenate synthetase (Mycobacterium tuberculosis (strain ATCC 25618 / H37Rv)) (UniProt P9WIL5)
# Test: Coupled enzyme confirmation of inhibitors against recombinant Mtb PanC (AID 375);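 note: 0% = full reaction with vehicle and 100% = no enzyme background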
# Settings: coupled enzyme assay; at 10 µM, hits give high values
# Pantothenate synthetase (Mycobacterium tuberculosis (strain ATCC 25618 / H37Rv)), sequence (P9WIL5 whole entry, looked up): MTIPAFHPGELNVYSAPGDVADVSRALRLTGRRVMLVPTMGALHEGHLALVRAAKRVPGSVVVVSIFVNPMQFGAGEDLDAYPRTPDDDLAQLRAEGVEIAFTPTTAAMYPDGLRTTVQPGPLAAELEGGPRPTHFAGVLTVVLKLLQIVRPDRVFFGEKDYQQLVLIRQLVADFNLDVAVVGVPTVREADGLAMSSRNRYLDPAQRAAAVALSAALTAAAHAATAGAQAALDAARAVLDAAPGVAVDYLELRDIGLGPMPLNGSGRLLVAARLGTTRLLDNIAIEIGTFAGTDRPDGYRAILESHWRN
row,Compound,inhibition [%]
1,COc1ccc(NC(=O)CN2CCN(S(=O)(=O)c3ccc(Cl)cc3)CC2)cc1,13
2,CCN(CCNC(=O)C1CCN(S(C)(=O)=O)CC1)c1ccccc1,6
3,COc1ccc(Nc2nc(OC)nc(N3CCN(c4ccc(OC)cc4)CC3)n2)cc1,1
4,COCCn1c(=O)[nH]c2cc(C(=O)N3CCN(c4ccccc4OC)CC3)ccc2c1=O,2
5,CCc1ccc(C2CC(c3cccc(OC)c3)n3nc(N)nc3N2)cc1 (stereo unspecified),3
6,CCOC(=O)c1ccccc1NC(=O)c1c(O)c2ccccc2n(CC)c1=O,0
7,Cc1cc2ccccc2c(=O)n1CC(=O)N(C)c1ccc(F)cc1,0
8,COCCNC(=O)C(c1ccc(C)o1)N(C(=O)c1snc(C(N)=O)c1N)c1ccc(C)cc1 (stereo unspecified),4
9,Cc1ccc(NC(=O)CN2CC(C)SC2=NC2CCCCC2)cc1 (stereo unspecified),6
10,CC(C)c1ccc(-c2nc(N3CCCCC3)[nH]c(=O)c2C#N)cc1,5
11,Cc1cc(Cl)ccc1NC(=O)CSc1nnc(Cc2cccs2)n1Cc1ccco1,0
12,O=C(c1ccccc1F)N1CCN(Cc2cccc(Cl)c2)CC1,5
13,Cc1cccc(-n2ncc3c(NCCCn4ccnc4)ncnc32)c1,4
14,COc1cc(S(=O)(=O)N2CCOCC2)ccc1NC(=O)COC(=O)c1ccccn1,0
15,CCCc1nnc(NC(=O)CCC(=O)N2CCN(CCOc3ccc(C)cc3)CC2)s1,5
16,CCn1nc(C(=O)OCC(=O)c2cc(C)n(Cc3cccs3)c2C)c2ccccc2c1=O,1

# Reference: PubChem BioAssay
